From the supplement of paper PMC10849652
About 7,900 targets were measured; listed, in parts, are those with a hit and a random draw of the rest. About 0.6% of all pairs of compound and target were hits. Unmarked numbers belong to inactive results.

Key:
Experiment in all cases: log2 fold change, soluble protein after heating vs DMSO (PISA); higher = thermal stabilisation; K562 cells, 10 uM, 30 min; active = over 0.2 and 3.5 SD of the protein, either way, in both replicates (recomputed)
erlotinib = compound: C#Cc1cccc(Nc2ncnc3cc(OCCOC)c(OCCOC)cc23)c1 [erlotinib]
Method in brief: (§1)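 K562 cells (2×10^6 cells/mL) were treated with 10 μM compound for 30 min, and aliquots were heated for 3 min over 48°C-58°C. Pooled aliquots were extracted in PBS with 0.5% NP-40 at 4°C, and the supernatant after 21,000xg for 90 min was measured by TMTpro 16plex LC-MS/MS with channel sums equalised. Reported thermal stability, relative to control samples and from duplicates, is a log2 fold change.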

[1] = compound: C/C(=N\NC(=O)C1=CC(=CC=C1)S(=O)(=O)N2CCOCC2)/C3=C(C=CC(=C3)Cl)O
Method in brief: as §1

[2] = compound: C1=CC(=C(C=C1Cl)C2=NC3=NC=CN=C3C(=N2)NC4=CC=NC=C4)F
Method in brief: as §1

[3] = compound: C1=CC(=CC=C1C2=NC3=C(N2)C=C(C=C3)C(=O)N)OC4=CC=C(C=C4)Cl
Method in brief: as §1

[4] = compound: C1=CC2=C(C=CC(=C2)/C=C\3/C(=O)NC(=NCC4=CC=CS4)S3)N=C1
Method in brief: as §1

[5] = compound: C1=CC2=NC=CN=C2C=C1/C=C/3\C(=O)NC(=O)S3
Method in brief: as §1

[6] = compound: C1=CC=C2C(=C1)C3=NNC4=CC=CC(=C43)C2=O
Method in brief: as §1

[7] = compound: C1CCN(C1)C(=O)NC2=CC=CC(=C2)NC3=NC=C(C(=N3)NCCC4=CN=CN4)Br
Method in brief: as §1

[8] = compound: C1CN(CCC1(CC2=CC=C(C=C2)Cl)N)C3=NC=NC4=C3C=CN4
Method in brief: as §1

[9] = compound: C1=CC=C(C=C1)C2=NC(=C(N2)C3=CC=NC=C3)C4=CC(=C(C=C4)Cl)O
Method in brief: as §1

UniProt Q8NBI2, sequence (Q8NBI2 whole entry, looked up): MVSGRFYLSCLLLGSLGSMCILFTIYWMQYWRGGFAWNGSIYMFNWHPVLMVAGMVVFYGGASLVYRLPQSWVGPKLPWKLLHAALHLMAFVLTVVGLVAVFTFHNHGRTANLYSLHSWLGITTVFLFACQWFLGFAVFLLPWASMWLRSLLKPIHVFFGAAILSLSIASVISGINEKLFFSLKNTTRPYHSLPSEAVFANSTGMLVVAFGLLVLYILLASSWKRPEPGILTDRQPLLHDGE
UniProt Q6P3W2, sequence (Q6P3W2 whole entry, looked up): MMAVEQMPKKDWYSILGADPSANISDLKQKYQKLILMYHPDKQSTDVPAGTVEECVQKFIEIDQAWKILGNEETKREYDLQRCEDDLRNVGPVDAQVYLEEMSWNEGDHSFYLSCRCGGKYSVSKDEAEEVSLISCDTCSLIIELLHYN
UniProt P29692, sequence (P29692 whole entry, looked up): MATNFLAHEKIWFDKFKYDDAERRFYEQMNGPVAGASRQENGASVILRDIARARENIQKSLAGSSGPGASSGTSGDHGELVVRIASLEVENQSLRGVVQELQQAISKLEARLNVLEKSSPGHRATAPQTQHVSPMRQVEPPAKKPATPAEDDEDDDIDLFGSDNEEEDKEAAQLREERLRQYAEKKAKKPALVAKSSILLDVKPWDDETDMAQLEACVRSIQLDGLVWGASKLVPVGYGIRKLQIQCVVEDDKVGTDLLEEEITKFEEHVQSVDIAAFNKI
UniProt Q4LDG9, sequence (Q4LDG9 whole entry, looked up): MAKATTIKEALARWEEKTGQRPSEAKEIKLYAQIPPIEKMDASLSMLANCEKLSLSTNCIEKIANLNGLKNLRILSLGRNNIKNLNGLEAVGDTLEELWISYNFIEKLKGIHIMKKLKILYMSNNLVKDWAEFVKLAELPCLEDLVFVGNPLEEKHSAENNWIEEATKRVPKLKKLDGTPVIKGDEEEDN
UniProt Q92556, sequence (Q92556 whole entry, looked up): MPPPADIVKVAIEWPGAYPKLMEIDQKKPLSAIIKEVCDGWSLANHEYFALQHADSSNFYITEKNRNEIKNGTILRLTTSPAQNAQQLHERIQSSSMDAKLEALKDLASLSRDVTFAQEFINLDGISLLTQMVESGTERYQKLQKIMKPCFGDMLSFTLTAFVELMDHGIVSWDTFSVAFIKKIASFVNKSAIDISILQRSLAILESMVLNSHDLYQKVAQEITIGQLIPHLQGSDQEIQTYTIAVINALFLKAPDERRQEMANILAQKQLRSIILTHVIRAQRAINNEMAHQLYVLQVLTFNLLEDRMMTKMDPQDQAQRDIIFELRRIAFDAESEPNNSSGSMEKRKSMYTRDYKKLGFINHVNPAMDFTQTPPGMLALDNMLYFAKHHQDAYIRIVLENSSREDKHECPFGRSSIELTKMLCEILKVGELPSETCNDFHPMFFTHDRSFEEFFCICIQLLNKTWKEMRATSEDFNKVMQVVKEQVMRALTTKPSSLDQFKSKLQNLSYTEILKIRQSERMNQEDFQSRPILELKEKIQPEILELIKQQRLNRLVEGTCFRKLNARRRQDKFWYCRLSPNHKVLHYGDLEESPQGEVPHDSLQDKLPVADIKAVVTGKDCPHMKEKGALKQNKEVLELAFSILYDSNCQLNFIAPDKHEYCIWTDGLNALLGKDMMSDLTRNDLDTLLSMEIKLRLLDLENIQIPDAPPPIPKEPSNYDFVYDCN
UniProt Q96PV7, sequence (Q96PV7 whole entry, looked up): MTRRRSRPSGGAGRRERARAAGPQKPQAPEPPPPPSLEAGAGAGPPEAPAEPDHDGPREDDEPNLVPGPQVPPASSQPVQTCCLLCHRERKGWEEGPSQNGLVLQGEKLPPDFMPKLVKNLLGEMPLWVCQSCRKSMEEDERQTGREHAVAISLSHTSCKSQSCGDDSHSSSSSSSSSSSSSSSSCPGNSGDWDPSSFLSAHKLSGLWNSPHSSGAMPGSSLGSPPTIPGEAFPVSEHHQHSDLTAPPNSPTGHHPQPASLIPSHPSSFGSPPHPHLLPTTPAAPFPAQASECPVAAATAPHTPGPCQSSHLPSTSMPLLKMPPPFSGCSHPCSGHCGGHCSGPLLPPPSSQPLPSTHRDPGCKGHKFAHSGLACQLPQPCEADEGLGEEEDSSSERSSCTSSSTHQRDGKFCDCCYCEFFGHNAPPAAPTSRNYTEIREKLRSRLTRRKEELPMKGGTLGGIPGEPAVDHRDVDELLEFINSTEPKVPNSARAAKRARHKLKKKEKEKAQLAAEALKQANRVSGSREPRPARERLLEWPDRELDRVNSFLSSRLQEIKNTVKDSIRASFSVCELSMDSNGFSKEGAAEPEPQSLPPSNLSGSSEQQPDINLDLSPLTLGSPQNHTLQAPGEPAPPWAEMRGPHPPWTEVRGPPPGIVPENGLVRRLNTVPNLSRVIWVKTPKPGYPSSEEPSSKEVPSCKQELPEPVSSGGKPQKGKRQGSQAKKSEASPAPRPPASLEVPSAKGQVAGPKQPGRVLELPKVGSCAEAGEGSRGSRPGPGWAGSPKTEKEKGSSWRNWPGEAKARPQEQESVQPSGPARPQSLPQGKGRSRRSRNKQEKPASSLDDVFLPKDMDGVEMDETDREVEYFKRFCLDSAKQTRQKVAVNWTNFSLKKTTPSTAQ
UniProt P0CG12, sequence (P0CG12 whole entry, looked up): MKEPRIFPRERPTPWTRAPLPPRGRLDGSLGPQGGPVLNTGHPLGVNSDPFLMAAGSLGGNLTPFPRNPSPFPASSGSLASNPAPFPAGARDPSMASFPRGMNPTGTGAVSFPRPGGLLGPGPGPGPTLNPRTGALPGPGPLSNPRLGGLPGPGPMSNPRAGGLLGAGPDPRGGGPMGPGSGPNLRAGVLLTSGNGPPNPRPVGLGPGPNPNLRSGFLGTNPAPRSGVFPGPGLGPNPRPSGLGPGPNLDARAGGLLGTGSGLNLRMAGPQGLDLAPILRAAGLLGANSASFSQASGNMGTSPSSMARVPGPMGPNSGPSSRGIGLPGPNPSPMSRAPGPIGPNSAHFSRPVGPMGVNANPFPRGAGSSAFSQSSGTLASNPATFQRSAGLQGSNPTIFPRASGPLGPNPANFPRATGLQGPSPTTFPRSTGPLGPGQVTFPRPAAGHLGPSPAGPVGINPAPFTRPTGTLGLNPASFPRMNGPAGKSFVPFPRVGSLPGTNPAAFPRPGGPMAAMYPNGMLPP
UniProt Q14689, sequence (Q14689 whole entry, looked up): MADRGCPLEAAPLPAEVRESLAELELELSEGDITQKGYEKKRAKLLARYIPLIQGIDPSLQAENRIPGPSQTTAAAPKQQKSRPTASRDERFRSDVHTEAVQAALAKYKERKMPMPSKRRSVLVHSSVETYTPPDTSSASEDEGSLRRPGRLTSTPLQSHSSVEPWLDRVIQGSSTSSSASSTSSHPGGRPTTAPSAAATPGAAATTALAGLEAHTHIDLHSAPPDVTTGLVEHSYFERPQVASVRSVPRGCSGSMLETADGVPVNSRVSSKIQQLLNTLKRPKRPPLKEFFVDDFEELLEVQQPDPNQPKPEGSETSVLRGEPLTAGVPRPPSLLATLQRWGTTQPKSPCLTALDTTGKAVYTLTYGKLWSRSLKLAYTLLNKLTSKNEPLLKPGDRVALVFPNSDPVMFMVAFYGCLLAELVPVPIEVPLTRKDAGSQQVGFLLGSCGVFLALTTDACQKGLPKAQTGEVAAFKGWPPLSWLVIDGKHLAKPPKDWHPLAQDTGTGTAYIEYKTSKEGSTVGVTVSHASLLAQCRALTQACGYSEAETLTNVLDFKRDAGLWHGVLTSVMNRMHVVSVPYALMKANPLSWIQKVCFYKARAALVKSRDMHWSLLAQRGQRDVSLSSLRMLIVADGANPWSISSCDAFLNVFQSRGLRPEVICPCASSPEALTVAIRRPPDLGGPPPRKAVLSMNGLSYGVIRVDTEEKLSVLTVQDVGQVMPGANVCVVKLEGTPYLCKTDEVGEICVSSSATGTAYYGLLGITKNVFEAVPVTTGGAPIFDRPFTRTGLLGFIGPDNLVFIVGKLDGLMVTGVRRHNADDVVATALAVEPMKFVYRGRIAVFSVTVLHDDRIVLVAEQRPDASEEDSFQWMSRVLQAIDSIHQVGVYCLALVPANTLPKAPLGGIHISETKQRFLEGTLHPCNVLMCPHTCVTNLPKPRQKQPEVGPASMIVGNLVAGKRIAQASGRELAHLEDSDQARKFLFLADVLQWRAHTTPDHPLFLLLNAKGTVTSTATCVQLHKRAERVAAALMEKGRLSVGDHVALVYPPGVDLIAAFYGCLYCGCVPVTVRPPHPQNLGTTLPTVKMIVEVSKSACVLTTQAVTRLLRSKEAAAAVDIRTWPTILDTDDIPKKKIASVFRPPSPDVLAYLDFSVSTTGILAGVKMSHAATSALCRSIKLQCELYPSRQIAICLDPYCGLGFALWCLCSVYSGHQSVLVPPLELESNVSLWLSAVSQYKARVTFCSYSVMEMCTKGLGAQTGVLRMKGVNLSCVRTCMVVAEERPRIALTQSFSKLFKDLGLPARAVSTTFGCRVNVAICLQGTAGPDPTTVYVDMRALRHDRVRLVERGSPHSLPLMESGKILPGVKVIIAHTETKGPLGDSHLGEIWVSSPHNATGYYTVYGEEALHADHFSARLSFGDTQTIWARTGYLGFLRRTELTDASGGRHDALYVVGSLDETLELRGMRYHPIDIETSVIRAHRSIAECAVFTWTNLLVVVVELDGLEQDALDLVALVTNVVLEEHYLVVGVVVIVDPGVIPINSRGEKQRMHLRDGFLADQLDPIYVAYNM
UniProt O75822, sequence (O75822 whole entry, looked up): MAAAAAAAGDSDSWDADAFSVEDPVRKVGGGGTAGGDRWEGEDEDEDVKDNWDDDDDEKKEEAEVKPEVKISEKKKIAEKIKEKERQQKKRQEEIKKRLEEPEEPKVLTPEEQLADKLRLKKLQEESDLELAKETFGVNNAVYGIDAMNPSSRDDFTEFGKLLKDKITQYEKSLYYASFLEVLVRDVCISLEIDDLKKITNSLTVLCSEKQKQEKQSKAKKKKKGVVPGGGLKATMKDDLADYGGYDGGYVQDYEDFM

Target	log2 fold change (erlotinib)	log2 fold change [1]	log2 fold change [2]	log2 fold change [3]	log2 fold change [4]	log2 fold change [5]	log2 fold change [6]	log2 fold change [7]	log2 fold change [8]	log2 fold change [9]
DEGS1 (UniProt O15121)	-0.075	0.076	-0.113	0.145	0.049	-0.003	-0.096	-0.245	0.32	
ELF1 (UniProt P32519)	-0.016	-0.052	0.068	0.028	-0.003		-0.091	0.013	-0.092	0.082
DPYSL2 (UniProt Q16555)	-0.02	-0.104	0.099	0.072	0.074	0.003	0.055	-0.044	0.14	
EIF4A1 (UniProt P60842)	0.036	0.049	0.047	-0.023	0.016	-0.021	0.035	-0.039	0.054	0.007
DIP2A (UniProt Q14689)	-0.002	0.07	0.055	0.103	-0.145	0.076	0.043	0.03	0.053	0.037
EZH2 isoform 2 (UniProt Q15910)	-0.036	0.129	0.163	0.084	0.046	0.048	0.054	-0.106	-0.062	
EIF3J isoform 2 (UniProt O75822)	0.094	-0.093	0.029	0.005	0.14	-0.042	-0.138	0.143	0	
FADS3 (UniProt Q9Y5Q0)	0.03	-0.005	0.104	0.017	0.064	0.058	0.001	-0.055	0.05	0.04
F2RL3 (UniProt Q96RI0)	-0.056	0.026		-0.083	0.039		-0.12	-0.161	0.065	-0.052
DLK1 (UniProt P80370)			0.028							
EPHX2 (UniProt E5RI53)			0.037			-0.082				
EEF2K (UniProt O00418)	-0.064		-0.137	-0.024						0.027
EPHB4 (UniProt P54760)										-0.151
EHBP1 (UniProt Q8NDI1)		-0.012			0.086		0.095	-0.132	0.033	
DNAL1 (UniProt Q4LDG9)		-0.034	0.053		-0.07	-0.654 (active)	0.091			-0.113
ELMO1 (UniProt Q92556)	0.111		-0.079	-0.001		0.037				-0.308
ENTR1 (UniProt Q96C92)	-0.015			0.043						
DNAH10 (UniProt Q8IVF4)	0.325		0.251	-0.187		-0.054		-0.052	0.137	
DNAJC24 (UniProt Q6P3W2)	-0.114		0.123	0.062		-0.053		-0.047	-0.158	-0.084
DNAH5 (UniProt Q8TE73)	0.014		0.036	0.001		-0.005		0.084	0.095	-0.067
FAM118A (UniProt Q9NWS6)		0.005	0.098		0.083	0.089	0.212	0.084	0.078	-0.365
FADS1 (UniProt F5GYH4)						0.155		0.057	0.002	
DNM2 isoform 4 (UniProt P50570)	0.042		0.084	-0.128		0.261				-0.008
EEF1D isoform 3 (UniProt P29692)	-0.009			0.009				-0.16	-0.087	

Target	log2 fold change (erlotinib)	log2 fold change [1]	log2 fold change [2]	log2 fold change [3]	log2 fold change [4]	log2 fold change [5]	log2 fold change [6]	log2 fold change [7]	log2 fold change [8]	log2 fold change [9]
EIF4G1 (UniProt Q04637)		0.171			0.018		-0.356	-0.301	-0.425	
DDX46, A0A0C4DG89			0.174							
FAM193B (UniProt Q96PV7)		-0.127	-0.311		-0.085	0.068	-0.101	-0.133	-0.483	
ERF (UniProt P50548)	-0.448		0.127	-0.036				0.058	0.13	
DHPS (UniProt M0R1T2)						0.099				
DDB1 isoform 2 (UniProt Q16531)			0.017			0.205				
DERPC (UniProt P0CG12)	0.197			-0.346		0.078				-0.034
DOLPP1 (UniProt Q86YN1)	0.049	0.039		0.009	-0.165	0.074	0.011	-0.088	0.001	0.17
EIF4G3 isoform 3 (UniProt O43432)	0.047	0.01		-0.083	0.041	-0.046	0.071	-0.049	-0.125	-0.028
DHRS13 (UniProt Q6UX07)	0.014	0.043		-0.006	0.037		0.047	-0.009	0.065	0.073
CTNNBL1 (UniProt Q8WYA6)						-0.032				
DOP1A (UniProt Q5JWR5)	0.177		0.009	-0.152		0.035				
CYB561A3 isoform 2 (UniProt Q8NBI2)	-0.021	-0.016		0.02	-0.005	0.114	-0.034	-0.01	0.069	0.043
CTSS (UniProt P25774)								0.144	0.545	-0.215
FAM160A2 isoform 2 (UniProt Q8N612)			0.2			-0.012		-0.071	0.027	-0.134
DENND1A isoform 6 (UniProt Q8TEH3)						-0.328		-0.315	-0.034	
EDRF1 (UniProt Q3B7T1)	0.066		-0.038	-0.119		-0.017				-0.033
ENTPD7 (UniProt Q9NQZ7)	0.096		-0.028	-0.181		0.063		-0.042	0.037	
DCP2 (UniProt Q8IU60)		0.176	-0.117		-0.118		-0.073	-0.134	-0.064	0.021
CWF19L2 (UniProt Q2TBE0)	0.004	0.056		0.038	0.03		-0.014	0.017	-0.04	-0.132
FAM135A (UniProt Q9P2D6)	0.033		0.07	-0.116						
DCAF4 (UniProt Q8WV16)			0.009							-0.15
EID1 (UniProt Q9Y6B2)	-0.17		-0.425	0.137				0.092	0.029	
DNAJB1 (UniProt M0R128)						-0.105		0.142	0.133	
